The source of these data is PubChem BioAssay (EPA / NIEHS).

Read-out in assay [1]: UDP glucuronosyltransferase (UGT1A1), UGT1A1 (gene 54658)
Description: LTEA_HepaRG_UGT1A1: Life Technologies and Expression Analysis (LTEA) Assay for UDP glucuronosyltransferase (UGT1A1) using HepaRG (AID 2283538; active means hit-call score of the fitted dose curve at least 0.9, where 1 is the maximum; inactive means score below 0.9). The conditions noted are these: mRNA level, 48 h; actives raise or lower the signal. Put shortly: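 UGT1A1 transcript level, measured by qRT-PCR with three housekeeping genes for normalization, after 48 h treatment of human HepaRG cells (0.5% DMSO, duplicates, up to 100 uM, half-log steps, 8 points). Curves fit both directions against DMSO baseline.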

Read-out in assay [2]: UDP glucuronosyltransferase (UGT1A6), UGT1A6 (gene 54578)
As to the kind of experiment: LTEA_HepaRG_UGT1A6: Life Technologies and Expression Analysis (LTEA) Assay for UDP glucuronosyltransferase (UGT1A6) using HepaRG (AID 2283539; active means hit-call score of the fitted dose curve at least 0.9, where 1 is the maximum; inactive means score below 0.9). The note with it: mRNA level, 48 h; actives raise or lower the signal. Summed up:
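Expression was quantified by TaqMan qRT-PCR on Fluidigm arrays with ACTB/GAPDH/POLR2A normalization and bidirectional fitting against 0.5% DMSO. HepaRG cells (~100,000/well) were treated in duplicate for 48 h at eight half-log concentrations up to 100 uM in serum-free induction medium.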

Assay [3] can be described thus: LTEA_HepaRG_LDH_cytotoxicity: Cytotoxicity Assessment in the Life Technologies and Expression Analysis (LTEA) Assay (AID 2283563).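 On AC50: LDH activity released into spent culture medium as a marker of cell death.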 Put shortly: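 LDH release into culture medium read after 48 h chemical treatment of HepaRG cells. Duplicate wells, eight-point half-log series topping at 100 uM, 0.5% DMSO vehicle and baseline.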
Assay [4] can be described thus: TOX21_p53_BLA_p2_viability: Viability Assessment in the Tox21 HCT-116 p53 Agonism Beta-lactamase Assay, Phase 2 (AID 2283591).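 Further: compound exposure lasted 16 h at 37 °C; actives lower the ATP signal meaning cytotoxicity.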 Put shortly:
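Cytotoxicity readout: CellTiter-Glo ATP luminescence, 30 min at room temperature, after the beta-lactamase read. Cells were HCT116 exposed 16 h at 37C to compounds pin-transferred at 217-fold dilution from DMSO stocks.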

Assay [5] addresses Cellular tumor antigen p53 (Homo sapiens) (UniProt P04637). Description: TOX21_p53_BLA_p2_ratio: Tox21 HCT-116 p53 Agonism Beta-lactamase Assay, Ratio, Phase 2 (AID 2283592). Put shortly:
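Read-out is the blue/green (460/530 nm, 405 nm excitation) ratio after 2 h CCF4-AM loading, fitted as gain versus DMSO. Compounds, pinned at 217-fold dilution from DMSO stocks, stayed 16 h on HCT-116 beta-lactamase reporter cells seeded 5 h earlier.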

Assay [6] shares this target. Description: TOX21_p53_BLA_p3_ratio: Tox21 HCT-116 p53 Agonism Beta-lactamase Assay, Ratio, Phase 3 (AID 2283596). Put shortly: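 Cells were seeded at 4000/well, rested 5 h at 37C, then dosed with DMSO compound solutions (217-fold dilution) for 16 h. CCF4-AM substrate was loaded for 2 h at room temperature, and the 460/530 nm emission ratio was fitted for gain of signal versus DMSO.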

Assay [7] is described as follows: TOX21_p53_BLA_p4_viability: Viability Assessment in the Tox21 HCT-116 p53 Agonism Beta-lactamase Assay, Phase 4 (AID 2283597).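 Further: hits lower the luminescence signal meaning cytotoxicity.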 Put shortly: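 Cytotoxicity as reduced cellular ATP (CellTiter-Glo luminescence, 30 min room temperature), measured in the same wells following the CCF4 FRET p53 reading. Human HCT-116 cells received compounds in DMSO (217-fold dilution) for 16 h.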

The target in assay [8] is Cellular tumor antigen p53 (Homo sapiens) (UniProt P04637). As to the kind of experiment: TOX21_p53_BLA_p5_ratio: Tox21 HCT-116 p53 Agonism Beta-lactamase Assay, Ratio, Phase 5 (AID 2283599). Summed up:
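Beta-lactamase reporter ratio (blue 460 nm over green 530 nm, 405 nm excitation) after 2 h CCF4-AM loading, in HCT-116 cells exposed 16 h at 37 C to compounds pinned at 217-fold dilution. Increases relative to DMSO baseline scored.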

The nature of assay [9]: TOX21_p53_BLA_p5_viability: Viability Assessment in the Tox21 HCT-116 p53 Agonism Beta-lactamase Assay, Phase 5 (AID 2283600). Summed up: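 Viability came from CellTiter-Glo ATP luminescence, read after 30 min at room temperature. Before this, HCT-116 p53-bla cells (4000/well) had 16 hours of compound exposure at 37C, with DMSO stocks diluted 217-fold on transfer.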
Assay [10] can be described thus: Tanguay_ZF_120hpf_MORT_legacy: (Legacy) Oregon State University Tanguay Lab 120 Hour Post-fertilization zebrafish Assay for Mortality (AID 2283633). Summed up:
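Static waterborne exposure from 6 to 120 hpf at 28C of single dechorionated wild-type (5D) embryos per well, 0.64% DMSO final. Death recorded present/absent by brightfield at 24 and 120 hpf.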

The nature of assay [11]: Tanguay_ZF_120hpf_YSE_legacy: (Legacy) Oregon State University Tanguay Lab 120 Hour Post-fertilization zebrafish Assay for Yolk Sac Edema (AID 2283634). Put shortly: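 Presence or absence of yolk sac edema was recorded at 120 hpf in surviving larvae. These were wild-type Tropical 5D embryos, chorion removed at 4 hpf, held in static exposure at 28C from 6 hpf with 0.64% DMSO vehicle.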

The nature of assay [12]: Tanguay_ZF_120hpf_AXIS_legacy: (Legacy) Oregon State University Tanguay Lab 120 Hour Post-fertilization zebrafish Assay for Body Axis Malformation (AID 2283635). Summed up:
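Binary scoring of axis defects at 120 hpf under brightfield, fitted positive versus DMSO. Tropical 5D embryos, chorion removed by pronase at 4 hpf, were singly exposed in sealed, dark plates at 28C from 6 hpf; DMSO 0.64% final.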

Assay [13] in a line: Tanguay_ZF_120hpf_JAW_legacy: (Legacy) Oregon State University Tanguay Lab 120 Hour Post-fertilization zebrafish Assay for Jaw Malformation (AID 2283638). Put shortly:
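Binary jaw-malformation call at 120 hpf by brightfield microscopy. Embryos (Tropical 5D strain, chorion removed at 4 hpf) were dosed statically at 6 hpf, one per well, at 28C with 0.64% DMSO. Embryos that died were not scored.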

The nature of assay [14]: Tanguay_ZF_120hpf_OTIC_legacy: (Legacy) Oregon State University Tanguay Lab 120 Hour Post-fertilization zebrafish Assay for Otic Vesicle Malformation (AID 2283639). Put shortly: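 Binary scoring of otic vesicle defects at 120 hpf in zebrafish (Tropical 5D) held under static exposure at 28C, sealed and shaded, with final DMSO 0.64%. Embryos dying by 24 or 120 hpf excluded; fitted positively against DMSO.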

The nature of assay [15]: ATG_XTT_Cytotoxicity: Cytotoxicity Assessment in the Attagene TRANS-FACTORIAL HepG2 Assay (AID 2283584).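 On AC50: cells exposed to compound for 24 h before reading; active means loss of viability signal versus DMSO baseline.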 Summed up:
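Viability endpoint from XTT after 24 h chemical exposure of reporter-transfected human HepG2 liver cells; signal loss fitted relative to DMSO negative control.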

Assay [16] is described as follows: TOX21_p53_BLA_p3_viability: Viability Assessment in the Tox21 HCT-116 p53 Agonism Beta-lactamase Assay, Phase 3 (AID 2283593).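 Further: cells exposed to compound for 16 h before reading.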 Summed up:
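Cellular ATP was quantified by CellTiter-Glo luminescence, read after 30 min at room temperature. Beforehand, HCT116 cells (4000/well) received compound 5 h post-seeding, 217-fold diluted from DMSO, then incubated 16 h at 37C.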

Assay [17] in a line: Tanguay_ZF_120hpf_EYE_legacy: (Legacy) Oregon State University Tanguay Lab 120 Hour Post-fertilization zebrafish Assay for Eye Malformation (AID 2283636).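 Further: binary presence or absence of eye malformation scored by brightfield in 120 hpf larvae.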 Summed up: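 Binary brightfield scoring of eye defects at 120 hpf after static exposure from 6 hpf of single pronase-dechorionated wild-type embryos (28C, 0.64% DMSO). Non-mortality endpoints omitted where embryos died; fit vs DMSO.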

Assay [18] is described as follows: Tanguay_ZF_120hpf_SNOU_legacy: (Legacy) Oregon State University Tanguay Lab 120 Hour Post-fertilization zebrafish Assay for Snout Malformation (AID 2283637). Put shortly:
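Binary snout-malformation call at 120 hpf in wild-type 5D embryos, chorion removed by pronase, under static exposure from 6 hpf at 28C (0.64% DMSO). Embryos dying by 24 or 120 hpf excluded.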

For assay [19], the target named is Cellular tumor antigen p53 (Homo sapiens) (UniProt P04637). Description: TOX21_p53_BLA_p4_ratio: Tox21 HCT-116 p53 Agonism Beta-lactamase Assay, Ratio, Phase 4 (AID 2283601). Put shortly: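 Signal is the blue/green (460nm/530nm) ratio of cleaved versus uncleaved CCF4-AM substrate, read after 2 h substrate loading. Cells were HCT116 carrying the p53-responsive beta-lactamase reporter, dosed 16 h at 37C, 5% CO2; CellTiter-Glo measured in parallel.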
Cellular tumor antigen p53 (Homo sapiens), sequence (P04637 whole entry, looked up): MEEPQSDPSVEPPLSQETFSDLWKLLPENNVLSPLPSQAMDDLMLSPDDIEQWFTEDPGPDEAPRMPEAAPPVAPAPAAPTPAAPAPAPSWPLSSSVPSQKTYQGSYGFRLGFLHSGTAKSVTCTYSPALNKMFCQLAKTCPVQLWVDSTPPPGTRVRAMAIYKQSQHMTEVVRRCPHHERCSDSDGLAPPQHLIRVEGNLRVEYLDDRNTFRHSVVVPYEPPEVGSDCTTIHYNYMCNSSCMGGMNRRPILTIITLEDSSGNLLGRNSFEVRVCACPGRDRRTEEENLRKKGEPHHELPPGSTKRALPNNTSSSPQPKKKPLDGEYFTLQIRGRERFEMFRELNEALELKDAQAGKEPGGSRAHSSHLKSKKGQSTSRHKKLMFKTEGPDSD

Records with an inconclusive call do not appear. The source made the active and inactive calls. How the source made its calls, unless noted: active means hit-call score of the fitted dose curve at least 0.9, where 1 is the maximum; inconclusive means response in the unintended direction; inactive means score below 0.9.

As usually defined, the AC50 is the midpoint of the concentration-response curve, whichever way the signal moves. Take `CCCSP(=O)(OCC)Oc1ccc(Br)cc1Cl` (stereo not given): the AC50 in [1] is 15.1 µM (active). Also, the outcome in assay [2], in [3], in assay [4], in assay [5], in assay [6] and in [7] was inactive. Also, the outcome in assay [8], in assay [9], in [10], in assay [11], in assay [12] and in assay [13] was inactive. In addition, the call in [14] was inactive.

For `O=[N+]([O-])c1cc(C(F)(F)F)c(Cl)c([N+](=O)[O-])c1Nc1ncc(C(F)(F)F)cc1Cl`, the AC50 in [1] is 79.5 µM (active); in assay [2], 73.6 µM (active); in assay [3], 48.4 µM (active); in assay [15] it was 38.8 µM (active). For the same compound, the call in [10], in [11], in [12], in assay [13] and in assay [14] was inactive.

On to `C#CC(C)(C)NC(=O)c1cc(Cl)cc(Cl)c1`, for which the AC50 in [1] was 13 µM (active). The call in [2], in assay [3], in assay [15], in [4], in assay [5] and in [16] was inactive. The result in assay [6], in assay [7], in [8], in assay [9], in assay [10] and in assay [11] was inactive. Besides, the outcome in assay [12], in assay [13] and in assay [14] was inactive.

`CCCCN(CC)c1c([N+](=O)[O-])cc(C(F)(F)F)cc1[N+](=O)[O-]`: the AC50 in assay [1] is 32.2 µM (active). Besides, the compound was called inactive in assay [2], in assay [3], in assay [5], in assay [16], in assay [6] and in assay [7]. The outcome in assay [8], in assay [9], in assay [10], in assay [11], in [12] and in [17] was inactive. For the same compound, the compound was classed as inactive in assay [18], in [13] and in assay [14].

With `CC(C)N(C(=O)SCC(Cl)=C(Cl)Cl)C(C)C`, the result in assay [1], in assay [2], in assay [3], in assay [4], in assay [5] and in assay [16] was inactive. Moreover, the result in assay [6], in assay [7], in [8], in assay [9], in assay [19] and in [10] was inactive. For the same compound, the compound was called inactive in [11], in [12], in assay [17], in [18] and in [14].

Take `CCOP(=O)(SC(C)CC)N1CCSC1=O` (stereo not given): the result in assay [1], in assay [2], in assay [3], in assay [10], in [11] and in [12] was inactive. The call in assay [17], in assay [13] and in assay [14] was inactive.

Regarding `CC1=NNC(=O)N(/N=C/c2cccnc2)C1`, the compound was classed as inactive in assay [1], in assay [2], in assay [3], in assay [5], in assay [6] and in [7]. Moreover, the compound was classed as inactive in assay [9], in assay [10], in assay [11], in assay [12], in assay [17] and in assay [18]. The outcome in assay [13] and in assay [14] was inactive.

Consider `O=C(O)c1cc(Oc2ccc(C(F)(F)F)cc2Cl)ccc1[N+](=O)[O-]`, for which the AC50 in [1] is 22.7 µM (active). Further, the result in assay [2], in assay [3], in assay [10], in [11], in assay [12] and in assay [17] was inactive. Further, the call in [18], in assay [13] and in assay [14] was inactive.
